Assay results taken from PubChem BioAssay AID743354 (Broad Institute, 2014).
Entries with a potency or affinity are not part of this list. Activity calls are given as the source filed them.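 The calls were made as follows: active = cytotoxic signal drop with a fitted half-maximal concentration at most twice the top valid tested dose; inconclusive = flat fit with moderate signal loss, or poor fit quality; inactive = opposite effect, flat response, or potency beyond limit.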

Experiment: HEK293 cell cytotoxicity, dose response, cytotoxicity control, luminescence, dry powder, set 12 (AID 743354)
Details: HEK293T viability, CellTiter-Glo ATP luminescence, 72 h; series mostly up to 26 µM; activity change, negative = cytotoxic: at the top concentration

Row | SMILES | activity change, negative = cytotoxic
1 | CC(=O)c1ccc(N2CCN(C(=O)c3ccc4c(c3)OCO4)[C@H](C)C2)cc1 | -0.499% (inactive)
2 | CC(=O)c1ccc(NCCNC(=O)c2ccc3c(c2)OCO3)cc1 | -0.945% (inactive)
3 | COc1cccc(NC(=O)N2CC[C@@H]3[C@@H](CO)N(C)c4ccc(-c5cccc(F)c5)cc4[C@@H]32)c1 | -1.77% (inactive)
4 | CN1c2ccc(-c3ccc(F)cc3)cc2[C@H]2[C@H](CCN2C(=O)Nc2cc(F)ccc2F)[C@H]1CO | -9.18% [at 23.5 µM] (inactive)
5 | CN1c2ccc(-c3cccc(F)c3)cc2[C@H]2[C@H](CCN2C(=O)Nc2ccccc2F)[C@H]1CO | -2.02% [at 23.5 µM] (inactive)
6 | CN1c2ccc(-c3cccc(F)c3)cc2[C@H]2[C@H](CCN2C(=O)Cc2cccnc2)[C@H]1CO | -0.157% (inactive)
7 | CC(C)NC(=O)N1CC[C@@H]2[C@@H](CO)N(C)c3ccc(-c4cccc(F)c4)cc3[C@@H]21 | -2.92% (inactive)
8 | CN1c2ccc(-c3cccc(F)c3)cc2[C@H]2[C@H](CCN2C(=O)c2ccc3c(c2)OCO3)[C@@H]1CO | 3.57% (inactive)
9 | COCC(=O)N1CC[C@@H]2[C@@H](CO)N(C)c3ccc(-c4cccc(F)c4)cc3[C@@H]21 | -6.94% (inactive)
10 | COc1ccc(NC(=O)N2CC[C@@H]3[C@@H](CO)N(C)c4ccc(-c5ccc(F)cc5)cc4[C@@H]32)cc1 | -1.74% (inactive)
11 | COc1ccccc1C(=O)N1CCN(c2ccc(C(C)=O)cc2)CC1 | -1.08% (inactive)
12 | CN1c2ccc(-c3cccc(F)c3)cc2[C@H]2[C@H](CCN2C(=O)CCCCCCC(=O)O)[C@H]1CO | -2.42% (inactive)
13 | CCC(=O)N1CC[C@@H]2[C@@H](CO)N(C)c3ccc(-c4ccc(F)cc4)cc3[C@@H]21 | 2.33% [at 23.5 µM] (inactive)
14 | CC(=O)c1ccc(N2CC3(CN(C(=O)c4ccc5c(c4)OCO5)C3)C2)cc1 | 3.16% (inactive)
15 | CNS(=O)(=O)c1ccc(N2CCN(C(=O)c3ccc4c(c3)OCO4)CC2)cc1 | 1.42% (inactive)
16 | CC(=O)c1ccc(N2CCN(C(=O)c3ccc4c(c3)OCO4)CC2)cc1 | -6.96% (inactive)

Row | SMILES | activity change, negative = cytotoxic
17 | CN1c2ccc(-c3cccc(F)c3)cc2[C@@H]2[C@@H](CCN2C(=O)c2ccc3c(c2)OCO3)[C@@H]1CO | -1.34% (inactive)
18 | COC(=O)c1ccc(N2CCN(C(=O)c3ccc4c(c3)OCO4)CC2)cc1 | 1.03% (inactive)
19 | CC(C)NC(=O)N1CC[C@@H]2[C@@H](CO)N(C)c3ccc(-c4ccc(F)cc4)cc3[C@@H]21 | -6.15% (inactive)
20 | CNC(=O)c1ccc(N2CCN(C(=O)c3ccc4c(c3)OCO4)CC2)cc1 | -0.972% (inactive)
21 | CN1c2ccc(-c3ccc(F)cc3)cc2[C@H]2[C@H](CCN2C(=O)Cc2ccccn2)[C@H]1CO | -0.802% (inactive)
22 | COc1ccccc1NC(=O)N1CC[C@@H]2[C@@H](CO)N(C)c3ccc(-c4cccc(F)c4)cc3[C@@H]21 | -4.14% [at 23.5 µM] (inactive)
23 | CN1c2ccc(-c3cccc(F)c3)cc2[C@@H]2[C@@H](CCN2C(=O)c2ccc3c(c2)OCO3)[C@H]1CO | 1.77% (inactive)
24 | CN1c2ccc(-c3ccc(F)cc3)cc2[C@H]2[C@H](CCN2C(=O)Cc2cccnc2)[C@H]1CO | 2.81% [at 23.5 µM] (inactive)
25 | CCCNC(=O)N1CC[C@@H]2[C@@H](CO)N(C)c3ccc(-c4ccc(F)cc4)cc3[C@@H]21 | -1.65% (inactive)
26 | CCCCCCCC(=O)N1CC[C@@H]2[C@@H](CO)N(C)c3ccc(-c4cccc(F)c4)cc3[C@@H]21 | 3.9% (inactive)
27 | CC(=O)c1ccc(N2CCN(C(=O)c3ccccc3Cl)CC2)cc1 | -1% (inactive)
28 | CN1c2ccc(-c3ccc(F)cc3)cc2[C@H]2[C@H](CCN2C(=O)Nc2ccc(F)cc2)[C@H]1CO | -6.51% (inactive)
29 | CN(C)C(=O)c1ccc(N2CCN(C(=O)c3ccc4c(c3)OCO4)CC2)cc1 | -0.522% (inactive)
30 | COc1ccccc1NC(=O)N1CC[C@@H]2[C@@H](CO)N(C)c3ccc(-c4ccc(F)cc4)cc3[C@@H]21 | -4.86% (inactive)
31 | COc1ccc(NC(=O)N2CC[C@@H]3[C@@H](CO)N(C)c4ccc(-c5cccc(F)c5)cc4[C@@H]32)cc1 | 1.8% (inactive)
32 | CN1c2ccc(-c3cccc(F)c3)cc2[C@H]2[C@H](CCN2C(=O)Cc2ccccc2)[C@H]1CO | -7.06% [at 23.5 µM] (inactive)
